High-throughput results deposited in PubChem by Sanford-Burnham Center for Chemical Genomics.
Sampled rows, rich in hits. Any-hit rate of the full collection: about 2.2%.
HIF-2a block – HIF-2a reporter inhibitors, primary screen, luminescence, 786-0 RCC cells | 360,000 tested, 0.72% active | inhibition, % at 18.8 µM | AID 624352, 2012 | 786-0 RCC cells HIF-2a reporter, luciferase luminescence, overnight;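 active means inhibition of the luminescence signal of 40% or more relative to plate controls, in a single-dose primary screen at 18.75 µM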
hiPSC survival – enhancers of single-cell hiPSC survival, primary screen, ATPlite luminescence; 360,000 tested, 0.044% active; 100% = ROCK inhibitor wells, 0% = DMSO; survival enhancement, % at 20 µM; in the data active means survival enhancement above about 18%;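 further: cells exposed to compounds for 16 hours before the ATP read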
PPC-1+TRAIL kill – compounds killing PPC-1 cancer cells with TRAIL present, primary screen, TRAIL potentiator project, ATPLite luminescence, uHTS; AID 1443, 2008; 220,000 tested, 0.41% active; PPC-1 cells + TRAIL, ATPLite viability luminescence; cell killing (% activity), % at 4 µM or 5 µM;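 active means cell killing above 50% in the first pass at 4 µM, then a duplicate retest at 5 µM averaging 50% or more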;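 further: plate controls were cells with TRAIL plus DMSO for no effect and medium-only wells lacking cells for full effect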
KKLEB cytotox – cytotoxicity in KKLEB CF airway cells, primary screen, cytotoxicity control for CF NF-kB inhibitor project, cell-based, uHTS, fluorescence assay plates; activity change (cytotoxicity), % at 5 µM; KKLEB CF airway cells viability, ATPlite luminescence, overnight; hits give low values; cells stimulated with P. aeruginosa culture filtrate; 360,000 tested, 0.36% active;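 active means corrected activity change at or below -50% at 5 µM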
C8 TRAIL sens – viability loss with TRAIL in NB7+C8 cells, primary screen, TRAIL sensitizer project, cell-based, ATPlite luminescence | inhibition (viability loss, TRAIL sensitization), % at 10 µM | 360,000 tested, 1% active | AID 624354, 2012;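 active means compounds causing at least 50% loss of cell viability in the single-dose screen, relative to plate controls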
CF NFkB inh – inhibitors of PAF-induced NF-kB signaling, primary screen, cell-based, GFP fluorescence, uHTS. KKLEB NF-kB-GFP reporter, GFP fluorescence overnight. inhibition, % at 5 µM. 360,000 tested, 0.86% active;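 active means at least 50% inhibition at 5 µM, scaled per plate between neutral and stimulator controls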;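 further: PAF is a Pseudomonas aeruginosa culture filtrate used as stimulus; plate controls were PAF-stimulated DMSO wells for no effect and unstimulated DMSO wells for full effect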
* marks the source's active call; other numbers are inactive results; x = not tested or not shown.

SMILES	HIF-2a block	hiPSC survival	PPC-1+TRAIL kill	KKLEB cytotox	C8 TRAIL sens	CF NFkB inh
CC(NC1=CC(=O)c2cccnc2C1=O)C(O)c1ccccc1 (centres undefined)	19	-1	x	-32	83*	80*
O=C(COC(=O)/C=C/c1ccccc1)NNC(=O)c1ccc([N+](=O)[O-])cc1	6	0	x	0	13	2
Cc1cc(C)c(S(=O)(=O)c2cccc(C(F)(F)F)c2)c(=O)[nH]1	23	1	x	7	-1	3
CCOc1cc(/C=C/C(=O)c2ccc(C)cc2)ccc1OCC(=O)N(C)C	23	-2	14	-54*	8	24
O=C(CCl)N(CCc1ccccc1)CCc1ccccc1	-5	-1	x	-50*	95*	66*
C/C(Cn1nnc([N+](=O)[O-])n1)=N\NC(=O)c1ccccc1O	-14	5	7	4	59*	-13
COc1ccc(C2=NS(=O)(=O)N(C)C(C(=O)N3CCCCC3C)=C2)cc1 (centres undefined)	11	-2	x	-4	-2	-1
CC(=O)Nc1nc2ccccc2n1CCOc1ccccc1	23	-2	42	-12	52*	0
COc1ccc(/C=N/OC(=O)Nc2ccccc2OC)cc1	-319	-1	29	-15	52*	15
O=C(Nc1cccc(-c2ccc(N3CCOCC3)nn2)c1)c1ccccc1Cl	-259	0	x	-22	61*	14
COc1ccc(-n2c(-c3ccc(Cl)cc3)c[n+]3c2CCc2ccccc2-3)cc1	34	-3	-3	-12	39	-9
CC(C)c1ccc(/C=C/C(=O)NC(=S)Nc2ccc(CN3CCOCC3)cc2)cc1	-38	2	23	-15	25	12
COc1cccc(Nc2nc(N)nc(CCl)n2)c1	-72	0	16	-8	89*	35
COc1ccccc1CNC(=O)COC(=O)CCN=C1NS(=O)(=O)c2ccccc21	12	0	x	6	-17	-2
CC1=NOC(=O)/C1=C\c1ccc(-c2cc(Cl)ccc2Cl)o1	-2	-2	10	-28	42	66*
CCOC(=O)C1CCN(S(=O)(=O)c2ccc(C)cc2)CC1	8	-1	-3	-22	-6	13
CCOC(=O)c1cccc(N2C(N)=NC(N)=NC2(C)C)c1	20	-3	15	7	67*	-8
Cc1ccccc1Cn1c(=N)n(CC(=O)c2ccc([N+](=O)[O-])cc2)c2ccccc21	20	-1	5	-64*	19	38
COC(=O)c1c(NC(=O)CSc2nnc3ccccn23)sc2c1CCC2	10	0	-6	-4	3	-4
CCC1CCCCN1Cc1nc(Cc2ccccc2Cl)no1 (centres undefined)	9	0	0	-22	85*	4
O=c1[nH]c(=O)n([C@H]2C[C@H](O)[C@@H](CO)O2)cc1C(F)(F)F	8	6	4	9	7	-4
CCCc1cc(=O)[nH]c(SCC(=O)Nc2sc(C(N)=O)c(C)c2C(=O)OCCOC)n1	28	0	x	0	85*	-18
COc1ccc(C(=O)O)cc1S(=O)(=O)NCc1ccccn1	14	1	x	7	-2	-17
CC(=O)C1(O)CCC2C3CC(C)C4=CC(=O)C=CC4(C)C3(F)C(O)CC21C (centres undefined)	21	3	x	36	2	71*
CCOC(=O)c1ccc(N2C(=O)C=CC2=O)cc1	95*	-2	15	-8	-12	19
SMILES	HIF-2a block	hiPSC survival	PPC-1+TRAIL kill	KKLEB cytotox	C8 TRAIL sens	CF NFkB inh
C#CCOCCOCCOCCNc1nc(N2CCN(C(=O)CCCCCCCCCCNC(=O)[C@H]([C@@H](C)CC)n3cc(CCCCN=C(N)N)nn3)CC2)nc(N2CCN(C(=O)CCCCCCCCCCNC(=O)[C@H](CO)n3cc(CCCCCN)nn3)CC2)n1	0	-3	x	10	40	8
Cc1csc(N=Nc2ccc(N(C)C)cc2)[n+]1[O-]	5	-2	x	-10	81*	-22
COc1ccc(NC(=O)c2noc3c2CCC3)cc1	-61	-1	-6	2	30	4
Cc1ccc(C(=S)N2CCN(Cc3ccccc3)CC2)cc1	6	2	17	2	-5	-12
CN(C)CCCNC(=O)C1(O)c2cc(Br)ccc2NC(=O)N1c1c(F)cccc1F (centres undefined)	1	0	x	0	-3	-1
O=C(Nc1cccc(-c2cnc3ccccc3n2)c1)c1ccccc1	-41	5	13	-4	18	-14
